The panel holds about 83,000 compounds, 20% with a hit somewhere; the sample as a whole holds those more often.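 Single-concentration screen, 48 h exposure, 96-well plates. Endpoint: percent growth. Below 10 = active.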 Values without a mark were called inactive. Active and inactive are the calls of the source.
Each molecule was assayed on MDA-MB-231 breast (assay: NCI-60 one-dose screen, 48 h (100 = growth as untreated, 0 = no growth, -100 = all killed)). Settings: 10 µM unless noted.

| SMILES | growth |
| --- | --- |
| O=C1c2cc3c(cc2-c2c1c1ccc(F)cc1c(=O)n2C[C@H](O)[C@@H](O)[C@H](O)CO)OCO3 | 11.1% |
| O=C(Nc1cccc2[nH]c(C(F)(F)F)nc12)c1ccc(-n2cnnn2)cc1 | 93.1% |
| Fc1ccc(CNc2cccc3[nH]c(C(F)(F)F)nc23)cc1 | 73.8% |
| O=C1c2cc3c(cc2-c2c1c1ccc(F)cc1c(=O)n2CCCNCCO)OCO3 | -70% (active) |
| N#CN1CC[C@H](C(=O)Nc2cc3cc(C(N)=O)ccc3cn2)C1 | -0.49% (active) |

These molecules were tested on RXF 393 renal in the same assay as above. Settings: 10 µM unless noted.

| SMILES | growth |
| --- | --- |
| COc1cccc(/C=C2\Oc3cc(OCCN4CCCC4)ccc3C2=O)c1 | 97.5% |
| COc1ccc(-c2nc3ccc(-c4nc5ccc(N6CCN(c7ccncc7)CC6)cc5[nH]4)cc3[nH]2)cc1OC | 85.1% |
| Cc1ccc(C2=NN3C(C2)c2cc(Br)ccc2OC32CCN(Cc3ccccc3)CC2)o1 (centres undefined) | 110% |
| COc1cc2c(cc1-c1c(C)noc1C)ncc1nc(-c3ccccn3)n([C@H](C)COC(F)F)c12 | 60.8% |
| Cc1oc(-c2ccc(Cl)cc2Cl)cc1C(=O)Nc1nccs1 | 88.2% |
| COc1ccc2c(c1)c(-c1nonc1-c1cn(C)c3ccccc13)cn2C | -9.91% (active) |
| COC(=O)c1ccc(NC(=O)c2ccc(-c3cccc([N+](=O)[O-])c3)o2)cc1 | 92.7% |
| COc1cccc(C2=NN3C(C2)c2cc(Br)cc(OC)c2OC32CCN(Cc3ccccc3)CC2)c1 (centres undefined) | 115% |
| O=C1c2cc3c(cc2-c2c1c1cc(F)c(F)cc1c(=O)n2CCCn1ccnc1)OCO3 | -22.4% (active) |
| Cc1ccc2c(C(C[N+](=O)[O-])c3ccccc3F)c(-c3ccccc3)[nH]c2c1 (centres undefined) | 63.6% |
| Cc1ccccc1COc1ccc(-c2onc(C)c2-c2ccc(Cl)cc2)cc1 | 70.2% |
| COC[C@H](C)n1c(C2CCOCC2)nc2cnc3cc(-c4c(C)noc4C)c(OC)cc3c21 | 67% |
| C#CCOc1ccc2ncnc(NCc3cccc(NC(=O)CCl)c3)c2c1 | 42.3% [8.25 µM] |
| COc1cc(-c2nn(C)nc2-c2cc3ccccc3s2)cc(OC)c1OC | 35.3% |
| O=C1NC(=S)N[C@H]1CC(=O)n1cnc2ccccc21 | 99.7% |
| O=S(=O)(Nc1ccc(I)cc1F)c1ccc(-c2cnc(C3CC3)o2)cc1 | 73% |
| CC[C@@H](C(=O)[C@@H](C)[C@@H](O)[C@H](C)[C@@H]1O[C@@H]([C@@H](CC)C(=O)O)CC[C@@H]1C)[C@H]1OC2(C=C[C@@H](O)[C@]3(CC[C@@](C)([C@H]4CC[C@](O)(CC)[C@H](C)O4)O3)O2)[C@H](C)C[C@@H]1C (some centres undefined) | -32.6% (active) |
| CCOC(=O)c1csc(NC(=O)COc2cccc(/C=C3\CSc4ccccc4C3=O)c2)n1 | 64.9% |
| CN1CCN(c2ccc3nc(-c4ccc(OCCCCN5CCN(CCCCN6C(=O)c7cccc8cccc(c78)C6=O)CC5)cc4)[nH]c3c2)CC1 | 16.1% |
| Cc1ncc(C(=O)Nc2ccc(CN3CCN(C)CC3)c(C(F)(F)F)c2)cc1C#Cc1cnc2cccnn12 | -58.1% (active) |

| SMILES | growth |
| --- | --- |
| Cc1nc2c3c(-c4ccccc4)c(-c4ccccc4)oc3ncn2n1 | 99.6% |
| O=C(N/N=C/c1ccccc1O)c1ccccc1Nc1ccnc(C(F)(F)F)c1 | 18.7% |
| COC(=O)[C@]12CCC(C)(C)C[C@H]1[C@H]1C(=O)C[C@@H]3[C@@]4(C)c5c([nH]c6ccccc6c5=O)C(C)(C)[C@@H]4CC[C@@]3(C)[C@]1(C)CC2 | 65.7% |
| COc1ccc(-c2n[nH]nc2-c2csc3ccccc23)cc1OC | 23.5% |
| O=C1c2ccccc2C(=O)c2c(N=Nc3[nH]c(=S)[nH]c3O)cccc21 | -22.4% (active) |
| Cn1c(NCCc2ccc(O)c(O)c2)nc2c1c(=O)n(Cc1ccc(Br)cc1)c(=O)n2C | 81% |
| Cc1ccc(/C=C2\SC(=S)N(CC(=O)NCCCN3CCOCC3)C2=O)cc1 | 101% |
| Cc1ccc(C2Oc3ccccc3C3CC(c4cccs4)=NN32)cc1 (centres undefined) | 101% |
| C=CC(=O)Nc1cccc(-c2nc(SC)nc(NCCc3ccc(OC)c(OC)c3)c2C#N)c1 | 59.4% |
| Cc1nc(/N=C(\N)NC(=O)Nc2cccc([N+](=O)[O-])c2)sc1C | 91.4% |
| COc1ccc(-n2nc(C)c3c(Nc4ccc(NC(=O)Nc5ccc(Cl)c(C(F)(F)F)c5)cc4)ncnc32)cc1 | -35.7% (active) |
| O=C(/C=C/c1cccc([N+](=O)[O-])c1)c1ccc(O)c(CN2CCN(c3cc4c(cc3F)c(=O)c(C(=O)O)cn4C3CC3)CC2)c1 | -12.4% (active) |
| CCC([N+](=O)[O-])S(=O)(=O)c1ccc(C)cc1 (centres undefined) | 97.1% |
| Cc1cn2c(/C=C3/C(=O)Nc4c3ccc3ccccc43)c(C(F)(F)F)nc2s1 | -19.3% (active) |
| O=C1c2cc3c(cc2-c2c1c1ccc(F)cc1c(=O)n2C[C@H](O)[C@@H](O)[C@H](O)CO)OCO3 | -47.1% (active) |
| O=C(Nc1cccc2[nH]c(C(F)(F)F)nc12)c1ccc(-n2cnnn2)cc1 | 96.1% |
| Fc1ccc(CNc2cccc3[nH]c(C(F)(F)F)nc23)cc1 | 99.1% |
| O=C1c2cc3c(cc2-c2c1c1ccc(F)cc1c(=O)n2CCCNCCO)OCO3 | -92.4% (active) |
| N#CN1CC[C@H](C(=O)Nc2cc3cc(C(N)=O)ccc3cn2)C1 | -52.3% (active) |
